Screening data as filed in PubChem.
gsp antag: qHTS for Antagonists of gsp, the Etiologic Mutation Responsible for Fibrous Dysplasia/McCune-Albright Syndrome: qHTS. AID 624288, 2012. gsp-mutant cells, cAMP HTRF, 30 min. hit rate 0.4% among 340,000. Potency, µM (doses to about 76.9 µM), for inactives: at the top dose activity change, negative = inhibition, hits mostly inhibitors; calls by dose curve; cell line not stated here;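 also: intracellular cAMP measured with PDE inhibitor Ro 20-1724 present during compound exposure; % is scaled to controls: 0 for no effect and ±100 for the full control effect; nearly all actives have a fitted effect of over 65% in size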
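HTRF cAMP measurement after 30 min RT detection following 30 min, 37C compound treatment alongside […] (added as 300 uM solution) in G418-selected cells seeded at 2000/well and grown 16–24 h.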
Rango dissoc inh: qHTS Assay for Inhibitors of RanGTP induced Rango (Ran-regulated importin-beta cargo) - Importin beta complex dissociation | Snurportin-1 (Homo sapiens) + GTP-binding nuclear protein Ran (Homo sapiens) + Importin … | Biochemical FRET Rango-importin beta, RanGTP-induced dissociation | Potency, µM (top dose mostly 46.1 µM), without a hit: top-dose activity change, negative = inhibition | hit rate 0.071% among 340,000; also: % of control where 0% means no effect; nearly all actives have a fitted effect of over 45% in size
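Compounds preincubate 5 min with complex of recombinant Rango and importin beta in PBS with 1 mM DTT. Ran (0.6 uM) loaded with 2 mM GTP plus 0.2 uM RCC1 starts dissociation; FRET is recorded 45 min later.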
gsp ag: qHTS for Agonist of gsp, the Etiologic Mutation Responsible for Fibrous Dysplasia/McCune-Albright Syndrome: qHTS. gsp mutant cells, cAMP HTRF, 30 min. Potency, µM (top dose mostly 76.9 µM), for the others: at the top dose activation (cAMP increase), actives largely listed as activators. hit rate 0.13% among 340,000. AID 624287, 2012; active = well fitted activation curve with a large enough effect; inconclusive = small, poorly fitted or top-dose-only effect, or another doubt; inactive = no such curve, though single readings can be large or run the other way; cell line not stated here;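 also: phosphodiesterase inhibitor Ro 20-1724 added with compounds to block cAMP breakdown; nearly all actives have a fitted effect of over 60% in size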
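Cells in DMEM/10% FBS with G418 were pretreated with compounds in DMSO plus […] (300 uM stock) for 30 min at 37C. cAMP was measured by HTRF (cAMP-d2 plus anti-cAMP antibody-K) after 30 min at room temperature.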
S-ASM inh: Inhibitors of Secretory Acid Sphingomyelinase (S-ASM): qHTS | Potency, µM (doses to about 57.5 µM), inactives show at the highest dose activity change, negative = inhibition, hits mostly inhibitors | hit rate 0.006% among 340,000 | Sphingomyelin phosphodiesterase (Homo sapiens), P17405 | placental ASM, HMU-PC fluorogenic substrate, 60 min; active = well fitted inhibition curve with a large enough effect; inconclusive = small, poorly fitted or top-dose-only effect; inactive = no such curve, though single readings can be large or run the other way
Target sequence (P17405 47-631 limits assumed): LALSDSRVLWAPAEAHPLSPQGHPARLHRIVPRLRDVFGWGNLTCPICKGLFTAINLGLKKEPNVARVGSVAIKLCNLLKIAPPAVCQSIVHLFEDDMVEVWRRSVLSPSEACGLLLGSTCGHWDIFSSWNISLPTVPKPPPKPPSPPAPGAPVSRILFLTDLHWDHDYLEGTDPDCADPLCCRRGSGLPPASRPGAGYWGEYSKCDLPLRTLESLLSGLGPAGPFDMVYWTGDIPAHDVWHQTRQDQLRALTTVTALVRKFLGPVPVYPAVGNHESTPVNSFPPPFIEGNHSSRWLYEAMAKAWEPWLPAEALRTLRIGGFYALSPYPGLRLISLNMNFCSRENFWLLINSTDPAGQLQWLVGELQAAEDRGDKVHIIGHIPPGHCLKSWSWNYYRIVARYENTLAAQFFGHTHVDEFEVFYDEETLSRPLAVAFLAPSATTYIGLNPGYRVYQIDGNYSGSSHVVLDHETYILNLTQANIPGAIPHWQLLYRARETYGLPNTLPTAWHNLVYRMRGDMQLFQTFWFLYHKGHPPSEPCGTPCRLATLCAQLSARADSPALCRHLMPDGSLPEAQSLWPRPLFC
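Steps: dispense placental human ASM, pin compound, wait 10 min at room temperature, add HMU-PC0 substrate at 9 uM final, incubate 60 min at 37 °C, add stop solution raising pH to 10, read fluorescence.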
Rango complex inh: qHTS Assay for Inhibitors of Rango (Ran-regulated importin-beta cargo) - Importin beta complex formation; Importin subunit beta-1 (Homo sapiens), Q14974; Rango CFP/YFP FRET sensor + importin beta, 45 min; Potency, µM (highest dose often 92.2 µM), without a hit: top-dose inhibition of complex formation; hit rate 0.031% among 340,000; AID 540263, 2011;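 also: 0% = DMSO wells and 100% = buffer wells lacking importin beta; nearly all actives have a fitted effect of over 15% in size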
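FRET biosensor Rango (snurportin 1 IBB between N-terminal EYFP and C-terminal Cerulean), 50 nM in PBS/1 mM DTT/0.02% Tween-20/0.1% BSA, preincubated 5 min RT with compound; 0.125 microM importin beta added, 45 min RT, CFP/YFP FRET ratio read.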
The depositor's hits bear a star; i = inactive; ? = inconclusive; nt = no result given; [ ] = another dose, or the depositor's remark. The list is not random: actives were taken first. Their share in the collection is about 0.67%. Unless noted, calls follow the shape of the full dose curve. Potency is read from the fitted curve at half-maximal effect.

SMILES | gsp antag | Rango dissoc inh | gsp ag | S-ASM inh | Rango complex inh
CCCCSc1n[nH]c(=S)c2nc[nH]c12 | 8% | 6% | ? | -1% | 1%
Cc1cc(NC(=O)CSc2ccc3nnc(-c4cccs4)n3n2)no1 | 13% | 0% | 11µM* | 1% | -1%
Cc1ccc(S(=O)(=O)NCCC(=O)Oc2ccc3ccc(=O)oc3c2)cc1 | -19% | 12µM* | ? | i | ?
C/C(=N/OC(=O)c1ccc(C(F)(F)F)cc1)c1oc(C)nc1C | 14% | 6% | -14%[15.4 µM] | 4% | 5%
Cc1ccc(NC(=O)c2ccccc2)cc1 | 4% | -5% | 26% | 8% | 1%
COc1ccccc1NC(=O)c1ccccc1Oc1ccccc1 | 5.6µM* | 1% | -7% | -3% | -3%
Cc1cc(=O)[nH]c(SCC(=O)O)c1C#N | 6% | 7% | 0% | 4% | ?
Cc1ccc(-n2c(O)c(/C=N/Nc3ccc(S(=O)(=O)N4CCOCC4)cc3[N+](=O)[O-])c3ccccc3c2=O)c(C)c1 | 40µM* | -22% | -27%[15.4 µM] | -3% | 0%
Cc1ccc2c(c1)N(C(=O)CCC(=O)N1CCC(C(N)=O)CC1)CC(C)O2 (stereo not drawn) | -5% | -4% | -16% | -1% | 1%
CCOC(=O)N1CCN(CC(=O)c2ccc(O)cc2O)CC1 | 11µM* | -4% | 3% | 7% | 2%
O=c1[nH]c2cc3c(cc2cc1CN(Cc1ccco1)C(=S)NCCCN1CCOCC1)OCCO3 | 2% | -11% | -46% | 31% | -1%
C=CCN(C(=O)CN1CCCCC1)c1nc(-c2ccccc2)cs1 | -3% | -17% | 11%[15.4 µM] | -11% | 0%
Cc1cc2cc(CN3C(=O)c4ccccc4C3=O)ccc2n1C | 21% | -8% | 32µM* | -1% | 0%
CCN(CC)S(=O)(=O)c1cc([N+](=O)[O-])ccc1NNC(=O)Nc1ccccc1OC | -29% | 5% | -9% | -9% | 0%
Cc1cc(Cl)ccc1OCC(=O)NNC(=O)C1CCN(c2ncnc3sc(C)c(C)c23)CC1 | 35µM* | 13% | 17% | -18% | 3%
Oc1ccc(Nc2nnc(-c3ccc(O)cc3)c3ccccc23)cc1 | -19% | 10% | -18%[15.4 µM] | -3% | 0%
C=CCc1cc(/C=C2/NC(=O)N(CC(=O)OC)C2=O)cc(OC)c1O | -11% | ? | -16% | -1% | ?
COc1nc2ccccc2nc1CCC(=O)O | 17% | 11% | 21%[15.4 µM] | 1% | 0%
CCCCOC(=O)c1cccnc1 | 7% | -5% | -4% | -2% | 1%
O=C1c2ccccc2C(=O)c2c(/C=C/N3CCCCC3)ccnc21 | -5% | -8% | 8.9µM* | -1% | -3%
O=C(Nc1cc(Cl)ccc1O)c1snnc1-c1ccccc1 | 22µM* | 14% | 20% | -14% | -2%
CC(=O)c1ccc(NC(=O)CSc2nnc(Cn3cnc4ccccc43)o2)cc1 | 11% | ? | -2%[15.4 µM] | -13% | -1%
O=C(c1ccc(N2CCN(C(=O)c3cccc(F)c3)CC2)cc1)c1cccc(F)c1 | 32µM* | 10% | 3% | -7% | ?
CCC(C(=O)NCCc1ccc(C)cc1)n1nc(C)c2c(C)n(-c3ccccc3)nc2c1=O (stereo not drawn) | 50µM* | 15% | ? | 3% | -2%
CCCn1c(CN2CCCCC2C)nc2c1c(=O)n(C)c(=O)n2C (stereo not drawn) | 8% | 1% | -74% | 2% | 4%
SMILES | gsp antag | Rango dissoc inh | gsp ag | S-ASM inh | Rango complex inh
NC(=O)[C@@H]1CCCN1Cc1c(C(=O)N2CCc3ccccc3C2)nc2ccc(Cl)cn12 | -6% | -16% | -11% | -1% | ?
O=C(COC(=O)c1ccc(Br)o1)Nc1ccc2c(c1)OCCO2 | -14% | 22% | 3% | -1% | 1%
O=S(=O)(Nc1nc2ccccc2nc1Nc1cccc(S(=O)(=O)N2CCCCC2)c1)c1ccccc1 | 35µM* | -15% | -45% | 256% | ?
CC(=O)Nc1ccc(/C=N/NC(=O)CNC(=O)c2ccccc2)cc1 | -5% | 1% | 6%[15.4 µM] | 4% | 0%
COCCCNC(=S)N1CCN(c2nc(-c3ccccc3)cs2)CC1 | 32µM* | 1% | ? | -11% | 0%
COc1ccc(N2C3=C(C(=O)CC(C)(C)C3)C(c3ccccc3OC)C3=C2CC(C)(C)CC3=O)cc1 | 28µM* | ? | ? | i | ?
CC1(C)CC(C(CC(=O)O)c2ccccc2)CCO1 (stereo not drawn) | 0% | 4% | 2% | 6% | 1%
Cc1ccc(NC(=O)COc2ncnc3sccc23)cc1S(=O)(=O)N(C)C | -3% | 18% | 23% | 2% | 1%
CC(C)c1c(C(=O)N/N=C/c2ccc(OCc3ccccc3)cc2)nnn1-c1nonc1N | -13% | 0% | ? | ? | -2%
CCN(CC)S(=O)(=O)c1cccc(NC(=O)COc2ncnc3sccc23)c1 | 2% | 4% | 25µM* | -2% | 3%
CSc1ccc(S(=O)(=O)N(C)Cc2ccccc2)cc1 | 35µM* | 0% | -24% | 0% | 0%
O=C(COC(=O)CNC(=O)c1ccc(Br)o1)Nc1ccc2c(c1)OCCO2 | 50µM* | -8% | -114% | 1% | -4%
COc1cccc(CN2CC(C(=O)N(C)Cc3ccnc4ccccc34)CCC2=O)c1 (stereo not drawn) | 16% | -6% | ? | 0% | -1%
CN(C)S(=O)(=O)c1ccc(-c2csc(N/N=C/c3ccco3)n2)cc1 | 32µM* | 22% | -20%[15.4 µM] | -8% | 1%
Cc1ccc(-c2cc(C(=O)Nc3cccc(S(=O)(=O)N(C)C)c3)c3ccccc3n2)o1 | 9% | 15µM* | -13%[15.4 µM] | i | ?
Cn1c(SCC(=O)NCc2ccc3c(c2)OCO3)nnc1-c1cc2ccccc2cc1O | 40µM* | -13% | ? | 15% | 1%
N#C/C(=N\Nc1ccc(F)cc1)C(=O)C1CC1 | -8% | -9% | 7% | -2% | 0%
Cc1nnc(NC(=O)CCCCCN2C(=O)C3C4C=CC(C4)C3C2=O)s1 (stereo not drawn) | 50µM* | 7% | -119% | 3% | 0%
O=C(NCCN1CCCCC1)c1ccc(Oc2cc(Cl)cc(Cl)c2)o1 | 5% | 16µM* | 10%[15.4 µM] | -7% | -2%
